The values that follow come from PubChem BioAssay AID1490 (National Center for Advancing Translational Sciences (NCATS), 2009).

Where “and” joins values, the source holds several entries; their conditions need not be identical. Equal entries are not always repeated. Out of some 310,000 compounds screened, about 11,000 (3.5%) were called active. Roughly 4% stayed inconclusive and do not appear here. Calls follow the shape of the dose curve; as a rule, active = well fitted inhibition curve with a large enough effect; inconclusive = small, poorly fitted or top-dose-only effect, or another doubt; inactive = no such curve, though single readings can be large or run the other way. Many of the other results were omitted from the sample, so actives are more common in it than they were.
Potency is read from the fitted curve at half-maximal effect.

This assay concerns the target 4'-phosphopantetheinyl transferase ffp (Bacillus subtilis) (UniProt Q9F4F7). Kind of assay: qHTS Assay for Inhibitors of Bacillus subtilis Sfp phosphopantetheinyl transferase (PPTase).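 Also: the enzyme is Sfp with the accession as filed and its product quenches rhodamine fluorescence.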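 As to largest response in the series, negative = inhibition: 0% = enzyme reaction without inhibitor and -100% = no enzyme wells.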 Conditions: Biochemical Sfp PPTase activity. The essentials: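 With Hepes-Na pH 7.6 buffer containing 10 mM MgCl2, Sfp (15 nM) modified BHQ-2-YbbR (12.5 uM) using rhodamine-CoA (5 uM). Two reads 30 minutes apart at 525/598 nm yielded each well's rate.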
For `O=C(c1cc2ccccc2o1)N1CCN(Cc2ccccc2)CC1`, the largest response in the series, negative = inhibition is 8.96% (inactive) and -10.3% (inactive). Same read-out and setting: for `Cc1cc(F)ccc1N1CCC(N2CCN(C)C(CCO)C2)CC1` (stereo not given) the value was 6.62% (inactive); for `O=C(NCCc1ccccc1)C(=O)NCC1OCCN1S(=O)(=O)c1cccs1` (stereo not given), 15% (inactive). On to `COc1ccc(CCN2C(=O)C3CC=C(C)CC3C2=O)cc1OC` (stereo not given), for which the largest response in the series, negative = inhibition is 7.59% (inactive). As for `COC(=O)c1sc(=S)n(-c2ccccc2)c1N`, the Potency was 31.6 µM (active). `COc1ccc(C2=NN(C(C)=O)C(c3ccccc3)C2)cc1` (stereo not given): the largest response in the series, negative = inhibition was 9.33% (inactive). For the compound `CCCCOC(=O)Cn1c(=O)n(CC(=O)OCCCC)c2cc(C)ccc21`, the largest response in the series, negative = inhibition was 7.32% (inactive). On the same count and under the same terms, as for `COc1ccc(CNC(=O)c2cc(C(=O)C3CC3)c[nH]2)cc1`, the figure is 19.2% (inactive); as for `Cc1ccc(C2CC2C(=O)NN)cc1` (stereo not given), 6.91% (inactive); as for `CC(C)c1cc(C(=O)N/N=C/c2ccoc2)c(O)c(C(C)C)c1`, 13.5% (inactive).

For the compound `Cc1nnc(SCC(=O)Nc2cccc(N)c2)n1-c1ccccc1`, the largest response in the series, negative = inhibition is 20% (inactive). With `CCCCCCCCCCOC(=O)Cn1c(COc2ccc(C)cc2)[n+](C)c2ccccc21`, the Potency is 31.6 µM (active). For `O=C(CN1CCN(c2ccc(O)cc2)CC1)Nc1ccc(-c2ccccc2)cc1`, the Potency is 44.7 µM (active). Turning to `CN(C)c1ccc(-c2nnc(-c3cccnc3)o2)cc1`, the largest response in the series, negative = inhibition was 7.75% (inactive). Same read-out and setting: for `COC(=O)c1c(NC(=O)C(=O)N2CCCCC2)sc2c1CC(C)(C)OC2` the value was -1.3% (inactive).

Regarding `COC(=O)[C@@]1(Cc2ccc(F)cc2)[C@H]2c3cc(C(=O)N(C)C)n(CCc4c[nH]c5ccc(OC)cc45)c3C[C@H]2CN1C(=O)c1ccccc1`, the largest response in the series, negative = inhibition is 0.76% (inactive).

On to `O=C(CC1C(=O)NCCN1CC(c1ccccc1)c1ccccc1)NCC1CCOCC1` (stereo not given), for which the largest response in the series, negative = inhibition was -5.38% (inactive). On the same count and under the same terms, for `COc1ccc2oc(=N)c(C(=O)Nc3ccc(Br)cc3)cc2c1` the value was 17.1% (inactive). The same measure, in the same setting: for `CC(=O)N1CCN(c2ccccc2NC(=S)NC(=O)c2cc3ccccc3o2)CC1` the value was 7.22% (inactive).

With `C#CCOc1ccccc1/C=C1/C(=O)ON=C1C`, the Potency was 50.1 µM (active). Regarding `COCCOC(=O)c1sc(=S)n(CCOC)c1N`, the Potency is 25.1 µM (active).

Take `CN(C(=O)COC(=O)CNC(=O)C12CC3CC(CC(C3)C1)C2)c1ccccc1`: the largest response in the series, negative = inhibition is 0.528% (inactive).

Consider `O=C(C1CC(=O)N(c2ccc(Br)cc2)C1)N1CCCC1` (stereo not given), for which the largest response in the series, negative = inhibition is 5.88% (inactive). Same read-out and setting: as for `Cc1ccc(C(=O)OCC(=O)NC(=O)Cc2ccccc2)c(O)c1`, the figure is 15.9% (inactive); as for `CC(CC(=O)Nc1ccc(F)cc1F)S(=O)(=O)c1ccc2c(c1)NC(=O)CO2` (stereo not given), 0.768% (inactive). The same measure, in the same setting: for `COc1ccccc1-c1nnc(SCC(=O)Nc2ccccc2)o1` the value was 1.67% (inactive). Same read-out and setting: as for `COc1ccc(-c2c3c(=O)n(C)c(=O)n(C)c3cn2-c2cccc(OC)c2)cc1`, the figure is 3.62% (inactive).

With `COc1cc(NC(=O)NCC2CCN(Cc3ccc(C)cc3)CC2)cc(OC)c1OC`, the largest response in the series, negative = inhibition was 4.55% (inactive). As for `Cc1ccn2c(=O)c(C(=O)NCCC3=CCCCC3)c(O)nc2c1`, the largest response in the series, negative = inhibition is -5.56% (inactive). For `COCCn1nnnc1C(c1cc2ccc(OC)cc2[nH]c1=O)N1CCc2ccccc2C1` (stereo not given), the Potency was 12.6 µM (active).

`Cc1cccc(-n2c(N)c(C(=O)N3CCN(C)CC3)sc2=S)c1`: the Potency was 3.55 µM (active). For `O=C(NCc1ccccc1Cl)c1ccc2c(=O)n(CC3CCCO3)c(=S)[nH]c2c1` (stereo not given), the largest response in the series, negative = inhibition is 12.5% (inactive). On the same count and under the same terms, as for `CCC(C)c1ccc(NC(=S)N2CCCC2)cc1` (stereo not given), the figure is 7.33% (inactive). Still for that read-out and setting: as for `COc1ccc(C2(C#N)CCC(C(=O)O)CC2)cc1OC1CCCC1` (stereo not given), the figure is 3.3% (inactive); as for `CC1CCN(CC(=O)Nc2nccs2)CC1`, 6.83% (inactive); as for `O=C(c1ccncc1)c1ccc([N+](=O)[O-])cc1`, 13.2% (inactive).

Turning to `Oc1ccc(/C=N/Nc2ccc(C(F)(F)F)cn2)cc1O`, the Potency was 28.2 µM (active).

As for `O=C(NNS(=O)(=O)c1ccc([N+](=O)[O-])cc1)C1CCCCC1`, the largest response in the series, negative = inhibition was 5.3% (inactive).

In the case of `O=C(N/N=C/C=C/c1ccco1)c1cccs1`, the Potency was 10 µM (active). Consider `COc1ccc(-c2nc3c(s2)CCc2onc(-c4ccc(OC)cc4)c2-3)cc1`, for which the largest response in the series, negative = inhibition is 4.62% (inactive). Turning to `COc1ccc(C=Nc2cccc3ncccc23)cc1`, the largest response in the series, negative = inhibition is -8.45% (inactive). `CCn1cc(C(=O)N2CC(C)CC(C)C2)c(=O)c2cc(S(=O)(=O)N3CCCC3)ccc21` (stereo not given): the largest response in the series, negative = inhibition was 3.15% (inactive). Regarding `Cc1ccc(Cc2cnc(NC(=O)/C(C#N)=C/c3ccc(-c4cccc([N+](=O)[O-])c4)o3)s2)cc1`, the largest response in the series, negative = inhibition was 3.34% (inactive). Take `O=C(NCc1ccccc1)C(c1cccnc1)N(C(=O)c1csnn1)c1ccc(F)cc1` (stereo not given): the largest response in the series, negative = inhibition was 19.5% (inactive).

Turning to `C[C@@H](NC(=O)OC(C)(C)C)c1nnc(S(=O)(=O)Cc2ccccc2)o1`, the Potency is 22.4 µM (active). In the case of `C#CCOc1ccc(/C=C2/C(=O)NN(c3ccccc3)C2=O)cc1OC`, the largest response in the series, negative = inhibition was 8.7% (inactive).

Regarding `Cc1ccc(CS(=O)Cc2ccc(C(=O)N3CCOCC3)o2)cc1` (stereo not given), the largest response in the series, negative = inhibition is 9.75% (inactive). The same measure, in the same setting: as for `O=C(c1cccnc1)N1CCN(S(=O)(=O)c2cccs2)CC1`, the figure is 2.77% (inactive). Consider `c1nnc2c3c4c(sc3ncn12)CCC4`, for which the largest response in the series, negative = inhibition was -1.58% (inactive).

With `Cc1nnc(N/N=C/C2CC=CCC2)[nH]c1=O` (stereo not given), the Potency was 79.4 µM (active).

For `c1coc(-c2nc3nc4ccccc4n3nc2-c2ccco2)c1`, the Potency was 39.8 µM (active). As for `Cc1oc2cc3oc(=O)ccc3cc2c1C`, the largest response in the series, negative = inhibition is 6.39% (inactive). Same read-out and setting: as for `Nc1ncn(C2OC(CO)C(O)C2O)c(=O)n1` (stereo not given), the figure is 21.6% (inactive); as for `CSc1ccccc1OCc1cc(C(=O)N(C)CCc2c(C)n[nH]c2C)no1`, 0.222% (inactive). With `Cc1cc([N+](=O)[O-])c(N2CCC[C@@H]2C(=O)O)c([N+](=O)[O-])c1`, the largest response in the series, negative = inhibition is 0.854% (inactive). Still for that read-out and setting: as for `COc1ccccc1C(=O)NNC(=O)CCN1C(=O)/C(=C\c2ccccc2)SC1=S`, the figure is -10.5% (inactive). Still for that read-out and setting: for `CN(Cc1ccccc1)C(=O)CCc1ccccc1` the value was 20.4% (inactive). On to `CCOC(=O)C1=C(C(=O)OCC)C(C(=O)OCC)N(S(=O)(=O)C(F)(F)F)c2ccccc21` (stereo not given), for which the largest response in the series, negative = inhibition was 6.6% (inactive). Same read-out and setting: for `Cc1ccnc(NS(=O)(=O)c2ccc(NC(=O)c3ccc(S(=O)(=O)N4CCOCC4)cc3)cc2)n1` the value was 28.5% (inactive).

As for `C[C@H](NC(=O)C1CC(=O)N(c2ccc3c(c2)OCO3)C1)C(=O)NCc1ccco1` (stereo not given in full), the largest response in the series, negative = inhibition is 4.65% (inactive). As for `COc1cc(C(=O)N[C@@H](C)C(=O)NCc2ccco2)cc(OC)c1OC`, the largest response in the series, negative = inhibition was 8.28% (inactive). On the same count and under the same terms, for `CC(C)C(C)NC(=O)COc1nc2ccccc2nc1N(C)C1CCCCC1` (stereo not given) the value was -0.152% (inactive). On the same count and under the same terms, as for `FC(F)(F)c1nnc2c3ccccc3c(Cl)nn12`, the figure is 10.4% (inactive); as for `Cc1cccc(NC(=O)NC2(C)CCS(=O)(=O)C2)c1` (stereo not given), 14.2% (inactive); as for `CC1CC(C)CN(C(=O)CCNC(=O)Cn2cnc3ccccc3c2=O)C1` (stereo not given), -7.35% (inactive). With `CCn1c(SCC(=O)Nc2ccc3c(c2)OCCO3)nnc1C(C)C`, the largest response in the series, negative = inhibition is 18.9% (inactive). Still for that read-out and setting: as for `O=C(O)CS/C(=C\c1ccc(F)cc1)c1nc2ccccc2s1`, the figure is 27.3% (inactive); as for `COc1ccc(CN2CCN(C(=O)CCC(=O)Nc3nnc(C(C)C)s3)CC2)cc1F`, 17.5% (inactive). Same read-out and setting: for `COc1ccc(CCNc2nc(-c3cccc(NC(C)=O)c3)cs2)cc1OC` the value was -23.9% (inactive); for `Cc1nc2nc(C)c(NS(=O)(=O)c3ccc(C(C)(C)C)cc3)c(=O)n2[nH]1`, 14.4% (inactive). On the same count and under the same terms, for `CC(CN1CCOCC1)OC(=O)c1ccc(C(C)(C)C)cc1` (stereo not given) the value was -0.906% (inactive).

As to `CCC(C)Sc1nc2c(cnn2-c2ccc(F)cc2)c(=O)[nH]1` (stereo not given), the largest response in the series, negative = inhibition was -3.22% (inactive). Consider `COc1ccc(C(=O)CSc2n[nH]c(N)n2)cc1`, for which the Potency was 56.2 µM (active). Regarding `Cn1c(-c2ccco2)nc2cc3ccccc3cc21`, the Potency was 56.2 µM (active).

With `CN(C(=O)COC(=O)c1nc(Cl)ccc1Cl)C1CCS(=O)(=O)C1` (stereo not given), the largest response in the series, negative = inhibition is 11% (inactive). Still for that read-out and setting: as for `CC1(C)OC2CO[C@]3(COS(N)(=O)=O)OC(C)(C)OC3C2O1` (stereo not given in full), the figure is 20.4% (inactive).

As to `Cc1csc(NC(=O)CN2CCCCCC2)n1`, the Potency is 79.4 µM (active). For the compound `CC(C)C(N)C(=O)OCCOCn1cnc2c(=O)[nH]c(N)nc21` (stereo not given), the largest response in the series, negative = inhibition was -9.12% (inactive). Turning to `CSc1ccccc1N1CCN(CCCCCC(=O)NC2CCCc3ccccc32)CC1` (stereo not given), the largest response in the series, negative = inhibition is -7.93% (inactive). For `NC(N)=N/N=C/c1ccc(Cl)c([N+](=O)[O-])c1`, the largest response in the series, negative = inhibition is 6.82% (inactive).

As for `FC(F)(F)c1cccc(Nc2ncnc3ccccc23)c1`, the largest response in the series, negative = inhibition is 5.92% (inactive). On the same count and under the same terms, for `Cc1coc2c1c(C)cc1oc(=O)c(CC(=O)NCC(=O)N[C@H](C(=O)O)C(C)C)c(C)c12` the value was 1.89% (inactive); for `CC(C)OC(=O)c1c(NC(=O)c2ccco2)sc2c1CCCC2`, 10.9% (inactive). Still for that read-out and setting: for `COC(=O)c1ccccc1NC(=S)NC(=O)c1ccccc1F` the value was 10.1% (inactive). Regarding `COc1ccc(N(C(=O)c2snc(C(N)=O)c2N)C(C(=O)NC2CCCC2)c2ccc(C)o2)c(OC)c1` (stereo not given), the largest response in the series, negative = inhibition was -2.29% (inactive). Still for that read-out and setting: for `CC(=O)c1ccc(NC(=O)c2ccc(-n3cncn3)c([N+](=O)[O-])c2)cc1` the value was -0.369% (inactive); for `Cn1c(SCC(=O)N2CCCCC2)nc2c(c1=O)SCC2`, 15.7% (inactive).

For `COc1ccc(-c2cc3nc(C)c(CCC(=O)NC(C)CCc4ccco4)c(C)n3n2)c(OC)c1` (stereo not given), the Potency is 79.4 µM (active). Take `COCCn1c(C)cc(C2=NNC(=Nc3ccc(F)cc3)SC2)c1C`: the Potency was 50.1 µM (active).

With `OCCN1CCN(C(=S)c2ccc(-c3ccccc3)cc2)CC1`, the Potency was 7.08 µM (active). Turning to `COc1c(O)cc2oc(-c3ccc(O)c(O)c3)cc(=O)c2c1O`, the Potency was 50.1 µM (active). Regarding `CCN1CCN(C(=O)C2CCN(S(=O)(=O)c3cc(Cl)ccc3Cl)CC2)CC1`, the largest response in the series, negative = inhibition was 7.6% (inactive). `CC1CCN(C2=NC(=O)/C(=C/c3ccc(O)cc3)S2)CC1`: the largest response in the series, negative = inhibition is 14% (inactive). Same read-out and setting: as for `CCOc1cccc(NC(=O)C2CCCN(S(=O)(=O)c3ccc(OC)cc3)C2)c1` (stereo not given), the figure is -5.07% (inactive).

For `CC(C)C(=O)Nc1ccc2oc(=O)ccc2c1`, the largest response in the series, negative = inhibition was 13.6% (inactive).
